PubChem BioAssay AID485364 (National Center for Advancing Translational Sciences (NCATS), 2010)
Screen size: about 360,000 compounds; about 11,000 (3.1%) were called active. Entries that show only a call come without a potency. Another 4% or so got no clear call; they are omitted. Calls come from the whole dose curve; as a rule, active = well fitted inhibition curve with a large enough effect; inconclusive = small, poorly fitted or top-dose-only effect; inactive = no such curve, though single readings can be large or run the other way. The sample as a whole holds a higher share of actives than the screen did.

The compounds below were run against Schistosoma mansoni thioredoxin glutathione reductase (TGR) (UniProt Q962Y6) (assay: qHTS Assay for the Inhibitors of Schistosoma Mansoni Peroxiredoxins). Settings: purified TGR, DTNB reduction, TNB absorbance 405 nm; series mostly up to 114 µM.
Text: Schistosomiasis is a major neglected tropical disease that currently affects over 200 million. It is caused by different species of flatworms, such as Schistosoma mansoni. Over the last century, drugs to treat the disease have evolved from potassium antimonyl tartrate, artemisinin, oxamniquine, to praziquantel, with praziquantel remaining the universally-used single drug of choice over the past three decades. However, transmission rates have changed little with praziquantel, and there is evidence for the development of drug resistant parasites. Because there is currently no suitable alternative therapy available, there is an urgent need to identify new targets and drugs for schistosomiasis treatment. Thioredoxin glutathione reductase (TGR), one uniquely positioned S. mansoni enzyme, has been identified as a major component of the worms' distinct and compressed antioxidant "firewall". TGR is a multifunctional enzyme that catalyzes the interconversion between reduced and oxidized forms of both glutathione (GSH) and thioredoxins, thus making it an attractive new antiparasitic target. Recently, a quantitative high-throughput screen of the NIH Molecular Libraries Small Molecule Repository (MLSMR, ~71K at the time of the screen in 2007) was performed using an assay that targeted both TGR and peroxiredoxin2 (Prx2, an H2O2-reducing enzymatic component of the S. mansoni redox "firewall") by following the decrease of NADPH fluorescence. […] Additional mechanistic link between exogenous NO donation and parasitic injury for the oxadiazole-2-oxide class of compounds was also expanded and better defined. Although the screen addressed both TGR and Prx2, the assay required post-screen target deconvolution for further characterization of the actives. In addition, the fluorescence assay was also subject to fluorescence interference from compound library members. We have developed a 1536-well-based kinetic HTS assay to address TGR alone. The assay followed the reduction of 5, 5'-dithiobis (2-nitrobenzoic acid) (DTNB) (Ellman's reagent) by NADPH and measured the increase in absorbance at 412 nm of the reaction product, TNB. […] This assay format can be used to screen the current MLSMR collection (with >300K compounds available) to find novel TGR inhibitors. Furoxan is a good choice to serve as a positive control in the primary HTS assay.
Three microliters of reagents (100 uM NADPH and 20 nM TGR or 100 uM NADPH as no-enzyme control) were dispensed into 1,536-well black clear-bottomed plates. Compounds (23 nL) were transferred via Kalypsys pin tool equipped with 1536-pin array (10 nL slotted pins, V&P Scientific, San Diego, CA). The plates were then be incubated for 15 min at room temperature, and 1 uL aliquot of 500 uM NADPH were added, immediately followed by a 1 uL aliquot of 15 mM DTNB to start the reaction. The plate was transferred to a ViewLux high-throughput CCD imager (Perkin-Elmer, Wellesley, MA) where kinetic measurements of the TNB absorbance were acquired using a 405 excitation filter. Throughout the screen, reagent bottles and all liquid lines were made light-tight to minimize reagent degradation. All screening operations were performed on a fully integrated robotic system (Kalypsys, San Diego, CA) containing one RX-130 and two RX-90 anthropomorphic robotic arms (Staubli, Duncan, SC). Library plates were screened starting from the lowest and proceeding to the highest concentration, and a "double-dipping" step of the highest concentration was required to access higher concentrations of compounds. Vehicle-only plates, with DMSO being pin-transferred to the entire column 5-48 compound area, were inserted uniformly at the beginning and the end of each library in order to monitor for and record any shifts in the background, which can be affected by reagent dispensers or loss in enzyme activity overtime. […]
Note: nearly all actives have a fitted effect of over 60% in size.
Potency is the fitted concentration of half-maximal effect.

| Compound | Potency |
| --- | --- |
| COc1cc(Cl)c(C)cc1NC(=O)CCc1nc2cccnc2n1Cc1cccs1 | inactive |
| Cc1ccc2c(c1)N(C(=O)Nc1ccc(Br)cc1F)CCO2 | inactive |
| CCCOc1ccc(CN(CCO)CCO)cc1C(=O)OC | inactive |
| Cc1ccc2oc(=O)c3cnn(CC(=O)N4CCN(c5cccc(Cl)c5)CC4)c3c2c1 | inactive |
| O=C(CSCc1cnn(-c2ccccc2)c1-n1cccc1)NCc1ccccc1Br | inactive |
| COC(=O)c1cc(S(=O)(=O)N2CCN(c3cc(Cl)ccc3C)CC2)c[nH]1 | inactive |
| Cc1ccc(N(Cc2cc(=O)[nH]c3ccccc23)C(=O)CCl)cc1 | 3.16 µM (active) |
| CCCCc1nn2c(=O)cc(COC(=O)c3ccc(NC(=O)c4ccccc4C)cc3)nc2s1 | inactive |
| COC(=O)CNC(c1ccccc1Cl)c1cc(Br)ccc1NC(=O)CCN1CCOCC1 (centres undefined) | 25.1 µM (active) |
| Cc1ccc(Cl)cc1-c1ccc(/C=N/n2cnnc2)o1 | inactive |
| Cc1nnc(SCC(N)=O)n1CC1CCCO1 (centres undefined) | inactive |
| Cc1cccc(NC(=O)CN2CCCN(S(=O)(=O)c3ccc(Br)s3)CC2)c1 | 25.1 µM (active) |
| CN1C(=O)/C(=C/c2ccco2)SC1=Nc1cccc(C(=O)O)c1 | 14.1 µM (active) |
| C/C(CC1CC(C)(C)OC1=O)=N/Nc1nc(-c2ccccc2)cs1 (centres undefined) | inactive |
| Cc1c(CNC2CCCCC2)c(C(=O)O)c(C)n1Cc1cccc(Cl)c1 | inactive |
| CN(C)S(=O)(=O)c1ccc(N/C=C(\[N+](=O)[O-])S(=O)(=O)c2ccccc2)cc1 | 14.1 µM (active) |
| Cc1nc2ccccc2c(-c2ccccc2)c1C(=O)c1ccccc1 | inactive |
| CCCCNC(=O)CSc1nc2cc3c(cc2c(=O)n1CCCCCC(=O)NCc1ccc2c(c1)OCO2)OCO3 | inactive |
| CSc1nc(-c2ccco2)nn1C(=O)c1ccccc1Cl | 7.08 µM (active) |
| COC(=O)c1ccccc1NC(=O)c1ccc2c(=O)n3c(nc2c1)CCCCC3 | inactive |
| COc1cccc(C(C(=O)NC2CCCC2)N(C(=O)c2ccco2)c2cccc(C(C)=O)c2)c1OC (centres undefined) | inactive |
| Cc1noc(C)c1C(=O)NCC1COc2ccccc2O1 (centres undefined) | inactive |

| Compound | Potency |
| --- | --- |
| CCC(=O)N1CCc2cc(S(=O)(=O)NC(Cc3ccccc3)C(=O)NCc3ccc(C)cc3)ccc21 (centres undefined) | inactive |
| COc1ccc2cc(CCl)c(Cl)nc2c1 | 31.6 µM (active) |
| Cc1ccc(C(C(=O)NCc2ccco2)N(CC2CCCO2)C(=O)Cn2nnc3ccccc32)cc1 (centres undefined) | inactive |
| Cc1ccc(N(CC(=O)NCc2ccc(Cl)cc2)S(=O)(=O)N(C)C)cc1 | inactive |
| Cc1c(NC(=O)/C=C/C(=O)O)cccc1[N+](=O)[O-] | 50.1 µM (active) |
| COc1ccc(CNC(=O)Cn2nnc(-c3ccc(S(C)(=O)=O)cc3)n2)cc1 | inactive |
| O=C(O)c1ccc(NC(=O)c2ccc(COc3ccc(Cl)cc3)o2)cc1 | inactive |
| COc1ccc(NC(=O)CSc2nc(SC)ns2)c(OC)c1 | inactive |
| CCC(C)NC(=O)C1c2ccccc2C(=O)N1Cc1ccccc1 (centres undefined) | inactive |
| Cc1cccc(NC(=O)N2CCN(C)c3ncccc32)c1C | inactive |
| CC(=O)N1CCN(C(=O)c2cc(-c3ccc(C)o3)nc3ccccc23)CC1 | inactive |
| CCOC(=O)c1c(-c2ccccc2)oc2ccc(OC(=O)N(C)C)cc12 | inactive |
| Cc1cc(C)c(-c2n[nH]c3c2C(c2ccccc2F)N(CCO)C3=O)c(O)c1 (centres undefined) | inactive |
| COc1cccc(N2CCN(S(=O)(=O)c3ccc4c(c3)CCCN4C(C)=O)CC2)c1 | inactive |
| COc1ccc(C(=O)NC2CCCc3c2cnn3-c2cccc(C)c2C)c(OC)n1 (centres undefined) | inactive |
| CCOc1ccc(CCNC(=O)c2cc3c(=O)n(C)c4ccccc4c3n2C)cc1 | inactive |
| CCc1cc2c(cc(C(=O)OC)n2Cc2nc(-c3ccc(C)cc3)oc2C)s1 | inactive |
| O=C(CSc1nc(-c2cccc(F)c2)[nH]c1-c1ccccc1)Nc1ccc2c(c1)OCO2 | inactive |
| Cc1cnc(C(=O)OCC(=O)Nc2ccc(Cl)cc2Cl)cn1 | inactive |
| CCOc1ccccc1NC(=O)C1=C(C)Nc2ncnn2C1c1ccc(NC(C)=O)cc1 (centres undefined) | inactive |
| COc1cccc(CN2CCc3nc(SCC(=O)Nc4ccccc4)[nH]c(=O)c3C2)c1 | inactive |
| COc1cc(C2CC(=O)N3CN(Cc4ccccc4)CSC3=C2C#N)ccc1OCc1ccccc1 (centres undefined) | 8.91 µM (active) |

| Compound | Potency |
| --- | --- |
| CCCOc1ccc(C2c3c(-c4ccccc4O)n[nH]c3C(=O)N2Cc2cccnc2)cc1 (centres undefined) | inactive |
| N#Cc1ccc(-c2cccs2)nc1SCc1ccc(Br)cc1 | inactive |
| CNC(=S)N/N=C/c1ccc(OCc2ccccc2)c(Br)c1 | inactive |
| CN(C)c1ccc(NC(=O)CSc2nc(-c3ccco3)cc(C(F)(F)F)n2)cc1 | inactive |
| CCOc1[nH]n(-c2ccc(Cl)cc2)c(=O)c1C=Nc1ccc(O)cc1 | inactive |
| CCc1ccc(CNC(=O)c2cc3cc4ccc(OC)cc4nc3o2)cc1 | inactive |
| Cc1cc(C)nc(N(C#N)CC(=O)Nc2ccccc2)n1 | inactive |
| Cc1cccc(CC(=O)Nc2cccc(-c3cn4cccnc4n3)c2)c1 | inactive |
| NS(=O)(=O)c1cccc(NC(=O)COC(=O)/C=C/c2ccco2)c1 | 6.31 µM (active) |
| Cc1ccc(NC(=O)CSc2nnc3[nH]c(=O)cc(C)n23)cc1Cl | inactive |
| O=S(=O)(Nc1ccc2nc(-c3cccc(Cl)c3)oc2c1)c1ccccc1 | inactive |
| COc1ccc(-c2csc(NC(=O)COC(=O)Cc3ccc(Cl)cc3Cl)n2)cc1 | inactive |
| CCOC(=O)c1c(-c2ccccc2)oc2ccc(OCC(=O)NN)cc12 | inactive |
| Cc1cc(C)c2c(n1)nn1c(-n3ccnc3)cc(C)nc21 | 35.5 µM (active) |
| CCCCOC(=O)CNc1nnc(SCC(=O)OCC)[nH]c1=O | 14.1 µM (active) |
| Cc1cc(C)c(/C=C/c2onc(C)c2S(=O)(=O)N2CCC(C(=O)Nc3ccc(Cl)cc3C)CC2)c(C)c1 | inactive |
| CN(C(=O)COC(=O)c1cc(-c2ccco2)nc2ccccc12)C1CCS(=O)(=O)C1 (centres undefined) | 3.55 µM (active) |
| CCc1cccc(-n2nnc(-c3nsc(NC(=O)c4ccc(C)cc4)n3)c2C)c1 | inactive |
| COc1cc(C(=O)NCC(c2ccc(Cl)cc2)N2CCOCC2)cc(OC)c1OC (centres undefined) | inactive |
| O=C(NNC(=O)c1ccc(-n2cncn2)c([N+](=O)[O-])c1)c1ccccc1 | inactive |
